Measured values: PubChem BioAssay (Tox21)
A number with no mark means an inactive call. Results filed as inconclusive are left out. Entries that show only a call come without a potency. Calls of active or inactive are those of the source. Unless noted, calls follow the shape of the dose curve; as a rule, active = well fitted curve in the direction sought with a large enough effect in the repeat runs; inconclusive = weak or mixed curves; inactive = no such curve, though single readings can be large; an effect the other way counts as inactive or inconclusive.

Legend:
[1] = biological target: Thyrotropin receptor (Homo sapiens) (UniProt P16473); experiment: qHTS assay to identify small molecule antagonists of the thyroid stimulating hormone receptor (TSHR) signaling pathway (AID 1259385; calls by dose curve; also: nearly all actives have a fitted effect of over 20% in size)
Outline: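 TSHR-HEK293 cells (800/well) plated 18 h, then compounds with Ro20-1724 and TSH at 1.5 ng/mL final, 30 min at room temperature. cAMP quantified by HTRF (cAMP-d2/anti-cAMP-cryptate, 1 h); 15 concentrations in triplicate.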

[2] = biological target: Progesterone receptor (Homo sapiens) (UniProt P06401); experiment: qHTS assay to identify small molecule agonists of the progesterone receptor (PR) signaling pathway (AID 1346784; calls by dose curve; also: nearly all actives have a fitted effect of over 30% in size; also: potency is read from the fitted curve at half-maximal effect)
Outline: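 Reporter assay, GripTite PR-UAS-bla HEK 293T cells: 16 hr exposure to DMSO-dissolved compounds at 37C, 5% CO2, in steroid-depleted (2% charcoal-stripped FBS) medium; beta-lactamase measured by FRET fluorescence.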

[3] = qHTS assay to identify small molecule antagonists of the TGF-beta/Smad signaling pathway - cell viability counter screen (AID 1346824); also: nearly all actives have a fitted effect of over 50% in size
Outline: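 SBE-bla HEK 293T cells, incubated overnight, then compound plus 0.25 ng/mL TGF-beta1 (stock added) for 5 hr at 37 C. Viability was read in the same wells by CellTiter-Glo luminescence after 30 min at room temperature.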

[4] = qHTS assay to identify small molecule agonists of the TGF-beta/Smad signaling pathway - cell viability counter screen (AID 1346829); also: top concentration of the series differs between compounds; nearly all actives have a fitted effect of over 45% in size
Outline: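 HEK 293T SBE-bla line, 5 hr compound exposure at 37 C, multiplexed CellTiter-Glo viability read by luminescence.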

[5] = qHTS assay to identify small molecule agonists of the TGF-beta/Smad signaling pathway (AID 1346859; active = well fitted activation curve with a large enough effect in the signal ratio in the repeat runs, not every such curve was filed as active; the % refers to the signal ratio; also: series mostly up to about 77 µM)
Outline: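 Screening used HEK 293T SBE-bla cells at 4,000/well. Test agents: 5 hr, 37 C. Detection: FRET substrate, 2 hr RT, then excitation 405 nm with emissions at 460 and 530 nm.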

[6] = Human pregnane X receptor (PXR) small molecule agonists, qHTS cell viability counter screen (AID 1346977); also: nearly all actives have a fitted effect of over 50% in size
Outline: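 In each well, the PXR reporter HepG2 line was checked for viability: CellTiter-Fluor reagent added 23hr post-dosing, fluorescence read after 1hr incubation at 37C.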

[7] = Caspase-3/7 induction in HepG2 cells by small molecules, qHTS assay (AID 1346978); also: nearly all actives have a fitted effect of over 15% in size
Outline: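 Wild-type HepG2 cells, 2,000/well, settled 5 hr at 37 C and 5% CO2, then compound-treated for 17 hr; caspase-3/7 activity read by luminescent Caspase-Glo 3/7 after 30 min at room temperature.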

[8] = Caspase-3/7 induction in CHO-K1 cells by small molecules, qHTS assay (AID 1346980); also: nearly all actives have a fitted effect of over 15% in size
Outline: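 Wild-type CHO-K1 cells exposed to compounds for 17hr at 37 C, 5% CO2. Caspase-3/7 activity then measured by Caspase-Glo 3/7 luminescence after 30min at room temperature.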

[9] = Caspase-3/7 induction in HepG2 cells by small molecules, qHTS cell viability counter screen (AID 1346981); also: series mostly up to about 92 µM; nearly all actives have a fitted effect of over 30% in size
Outline: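 Wild-type HepG2 cells (2,000/well) were allowed to settle for 5 hr at 37 C, 5% CO2, then dosed with compounds in DMSO by pin transfer. After 16 hr at 37 C, CellTiter-Fluor was added and fluorescence read 1 hr later.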

[10] = biological target: Nuclear receptor subfamily 1 group I member 2 (Homo sapiens) (UniProt O75469); experiment: Human pregnane X receptor (PXR) small molecule agonists, qHTS assay (AID 1346982); also: nearly all actives have a fitted effect of over 35% in size; also: potency is read from the fitted curve at half-maximal effect
Outline: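 PXR-Luc HepG2 cells (CYP3A4 promoter-driven luciferase) were seeded in medium with 5% charcoal-stripped FBS, left 5 hr at 37 C, then exposed to compounds in DMSO for 24 hr. Luminescence was read after ONE-Glo addition.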

[11] = qHTS assay to identify small molecule agonists of the estrogen receptor alpha (ER-alpha) signaling pathway in the presence of an antagonist - cell viability counter screen (AID 1259386);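 also: series mostly up to about 92 µM; cells exposed to compounds for 22 h at 37 °C before the viability read; nearly all actives have a fitted effect of over 30% in size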
Outline: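 VM7Luc4E2 cells (endogenous full-length ER-alpha, 4×ERE-luciferase) were held 5 days in phenol red-free medium with 10% charcoal-stripped FBS, plated, then given 10.0nM ICI-182,780 and compounds at 15 concentrations for 22hr at 37C; viability read by CellTiter-Fluor fluorescence.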

[12] = biological target: Progesterone receptor (Homo sapiens) (UniProt P06401); experiment: qHTS assay to identify small molecule antagonists of the progesterone receptor (PR) signaling pathway (AID 1346795; active = well fitted inhibition curve with a large enough effect in the signal ratio in the repeat runs, not every such curve was filed as active; the % refers to the signal ratio)
Outline: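 Stimulus R5020 at 1 nM final; cells HEK293T PR-UAS-bla; medium with 2% charcoal-stripped FBS; compound exposure 16 hr at 37C, 5% CO2; detection by FRET beta-lactamase substrate, 2 hr, room temperature.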

[13] = qHTS assay to identify small molecule antagonists of the progesterone receptor (PR) signaling pathway - cell viability counter screen (AID 1346798); also: nearly all actives have a fitted effect of over 50% in size; also: potency is read from the fitted curve at half-maximal effect
Outline: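 In the same plates used for the beta-lactamase readout, cell viability of compound- and R5020-treated PR-UAS-bla HEK293T cells (16 hr, 37C) was assessed by CellTiter-Glo luminescence.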

[14] = qHTS assay to identify small molecule agonists of the progesterone receptor (PR) signaling pathway - cell viability counter screen (AID 1346799; calls by dose curve; also: nearly all actives have a fitted effect of over 45% in size)
Outline: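 Multiplexed viability read: CellTiter-Glo luminescence, 30 min RT, following LiveBLAzer FRET measurement on PR-UAS-bla HEK293T cells exposed to compounds 16 hr.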

[15] = biological target: Thyrotropin-releasing hormone receptor (Homo sapiens) (UniProt P34981); experiment: qHTS assay to identify small molecule antagonists of the thyrotropin-releasing hormone receptor (TRHR) signaling pathway (AID 1346877; active = well fitted inhibition curve with a large enough effect in the repeat runs, not every such curve was filed as active; also: series mostly up to about 51 µM)
Outline: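 TRHR-expressing HEK293 cells were seeded, cultured 18 h at 37 °C, then loaded with calcium dye for 2 h. Compounds were pre-incubated 5 min at room temperature before 1 nM TRH (final) was added, and kinetic fluorescence was recorded for 3 min.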

[16] = biological target: Thyrotropin-releasing hormone receptor (Homo sapiens) (UniProt P34981); experiment: qHTS assay to identify small molecule agonists of the thyrotropin-releasing hormone receptor (TRHR) signaling pathway (AID 1346891; calls by dose curve; also: series mostly up to about 58 µM)
Outline: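 Readout was intracellular calcium fluorescence in TRHR-Hek293 cells. Cells were incubated 18 h, dye-loaded 2 h at 37 °C, and treated with compound in agonist mode.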

[17] = Caspase-3/7 induction in CHO-K1 cells by small molecules, qHTS cell viability counter screen (AID 1346979); also: nearly all actives have a fitted effect of over 35% in size
Outline: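 Following a 5hr settling period, CHO-K1 cells at 1,500 per well received DMSO-dissolved compounds. Cell viability was quantified 16hr later by CellTiter-Fluor fluorescence, measured after 1hr with reagent at 37C.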

[18] = biological target: Nuclear receptor subfamily 1 group I member 2 (Rattus norvegicus) (UniProt Q9R1A7); experiment: Rat pregnane X receptor (rPXR) activation by small molecules, qHTS assay (AID 1346983); settings: rPXR luciferase reporter cells, One-Glo luminescence, 24 h; max activation: hits give high values; also: nearly all actives have a fitted effect of over 20% in size; also: potency is read from the fitted curve at half-maximal effect
Outline: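 Cell-based rPXR activation assay: rPXR cells, 2,000 per well, rested 5hr at 37 C, then exposed to compounds in DMSO for 24 hr at 37 C. Luciferase activity read by One-Glo luminescence after 30 min at room temperature.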

[19] = biological target: Nuclear receptor subfamily 1 group I member 2 (Homo sapiens) (UniProt O75469); experiment: Human pregnane X receptor (PXR) activation by small molecules, qHTS assay (AID 1346985); also: nearly all actives have a fitted effect of over 40% in size; also: potency is read from the fitted curve at half-maximal effect
Outline: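 DPX-2 cells (HepG2 co-transfected with a PXR response element and a CYP3A4-promoter luciferase construct) were seeded at 2,000 per well, rested 5 hr at 37C, then exposed to DMSO-dissolved compounds for 24 hr. Activation was read as luciferase luminescence.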

Thyrotropin-releasing hormone receptor (Homo sapiens), sequence (P34981 whole entry, looked up): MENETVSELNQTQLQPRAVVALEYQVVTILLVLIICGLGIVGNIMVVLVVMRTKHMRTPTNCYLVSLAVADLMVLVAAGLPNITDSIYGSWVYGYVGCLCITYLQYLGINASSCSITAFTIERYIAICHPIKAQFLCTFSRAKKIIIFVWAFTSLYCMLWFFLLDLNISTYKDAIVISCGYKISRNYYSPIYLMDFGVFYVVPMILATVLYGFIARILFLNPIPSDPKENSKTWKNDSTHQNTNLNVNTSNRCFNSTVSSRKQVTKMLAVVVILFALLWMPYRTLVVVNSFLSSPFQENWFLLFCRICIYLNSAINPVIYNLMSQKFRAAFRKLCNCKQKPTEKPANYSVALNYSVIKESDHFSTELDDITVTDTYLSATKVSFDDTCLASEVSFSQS
Thyrotropin receptor (Homo sapiens), sequence (P16473 whole entry, looked up): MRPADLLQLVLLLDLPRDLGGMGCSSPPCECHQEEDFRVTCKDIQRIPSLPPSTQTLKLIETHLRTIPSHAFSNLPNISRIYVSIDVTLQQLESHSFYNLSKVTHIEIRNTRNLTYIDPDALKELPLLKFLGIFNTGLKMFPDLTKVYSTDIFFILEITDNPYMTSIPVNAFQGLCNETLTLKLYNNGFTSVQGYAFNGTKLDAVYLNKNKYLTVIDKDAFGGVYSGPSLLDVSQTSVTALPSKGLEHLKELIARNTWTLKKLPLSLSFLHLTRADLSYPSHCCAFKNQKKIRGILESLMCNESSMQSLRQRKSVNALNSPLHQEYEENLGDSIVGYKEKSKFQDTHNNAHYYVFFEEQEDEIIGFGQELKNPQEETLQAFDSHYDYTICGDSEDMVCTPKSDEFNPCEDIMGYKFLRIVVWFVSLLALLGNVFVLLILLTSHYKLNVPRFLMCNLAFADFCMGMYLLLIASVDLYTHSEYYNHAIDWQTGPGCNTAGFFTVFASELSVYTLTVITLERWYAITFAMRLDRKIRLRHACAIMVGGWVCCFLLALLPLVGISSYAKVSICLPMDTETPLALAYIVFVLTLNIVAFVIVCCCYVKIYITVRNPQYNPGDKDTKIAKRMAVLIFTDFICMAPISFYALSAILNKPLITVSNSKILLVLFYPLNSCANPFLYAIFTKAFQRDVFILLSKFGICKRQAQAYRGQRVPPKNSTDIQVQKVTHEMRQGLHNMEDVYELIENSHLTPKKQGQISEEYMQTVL
Progesterone receptor (Homo sapiens), sequence (P06401 whole entry, looked up): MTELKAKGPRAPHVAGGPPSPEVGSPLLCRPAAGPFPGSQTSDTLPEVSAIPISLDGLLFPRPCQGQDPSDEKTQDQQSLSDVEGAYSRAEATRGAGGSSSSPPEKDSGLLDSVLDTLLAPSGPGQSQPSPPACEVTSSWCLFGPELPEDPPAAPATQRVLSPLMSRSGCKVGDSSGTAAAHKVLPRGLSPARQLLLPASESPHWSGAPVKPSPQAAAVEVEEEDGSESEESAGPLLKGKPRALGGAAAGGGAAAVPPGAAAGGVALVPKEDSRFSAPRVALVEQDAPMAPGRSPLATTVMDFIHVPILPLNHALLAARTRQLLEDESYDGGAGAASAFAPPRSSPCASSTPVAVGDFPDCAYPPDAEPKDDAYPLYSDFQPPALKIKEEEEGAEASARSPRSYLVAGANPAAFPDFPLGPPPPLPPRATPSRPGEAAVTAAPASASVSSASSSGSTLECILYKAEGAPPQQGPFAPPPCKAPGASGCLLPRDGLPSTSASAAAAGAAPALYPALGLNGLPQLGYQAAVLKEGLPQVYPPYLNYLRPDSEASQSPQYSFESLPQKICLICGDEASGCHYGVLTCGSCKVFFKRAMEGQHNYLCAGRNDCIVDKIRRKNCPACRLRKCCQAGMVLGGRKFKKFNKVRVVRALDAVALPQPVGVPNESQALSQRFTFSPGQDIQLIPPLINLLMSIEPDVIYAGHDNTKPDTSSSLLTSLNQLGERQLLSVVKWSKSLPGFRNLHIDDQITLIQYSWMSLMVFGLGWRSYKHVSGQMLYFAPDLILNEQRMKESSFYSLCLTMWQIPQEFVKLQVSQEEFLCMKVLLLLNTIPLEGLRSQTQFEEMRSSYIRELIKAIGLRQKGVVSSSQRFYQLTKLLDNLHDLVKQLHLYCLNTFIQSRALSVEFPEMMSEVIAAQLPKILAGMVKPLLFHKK
Nuclear receptor subfamily 1 group I member 2 (Homo sapiens), sequence (O75469 whole entry, looked up): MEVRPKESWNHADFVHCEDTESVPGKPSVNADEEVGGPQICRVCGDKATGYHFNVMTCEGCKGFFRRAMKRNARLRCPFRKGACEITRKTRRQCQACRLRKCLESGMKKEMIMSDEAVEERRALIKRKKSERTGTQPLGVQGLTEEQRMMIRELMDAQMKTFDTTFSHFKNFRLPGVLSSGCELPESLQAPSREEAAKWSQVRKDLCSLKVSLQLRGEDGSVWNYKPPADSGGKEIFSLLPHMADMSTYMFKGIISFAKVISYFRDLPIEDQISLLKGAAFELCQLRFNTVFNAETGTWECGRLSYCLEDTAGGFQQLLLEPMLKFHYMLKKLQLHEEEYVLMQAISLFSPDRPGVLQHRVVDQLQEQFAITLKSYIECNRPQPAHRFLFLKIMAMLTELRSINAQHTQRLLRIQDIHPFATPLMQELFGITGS
Nuclear receptor subfamily 1 group I member 2 (Rattus norvegicus), sequence (Q9R1A7 whole entry, looked up): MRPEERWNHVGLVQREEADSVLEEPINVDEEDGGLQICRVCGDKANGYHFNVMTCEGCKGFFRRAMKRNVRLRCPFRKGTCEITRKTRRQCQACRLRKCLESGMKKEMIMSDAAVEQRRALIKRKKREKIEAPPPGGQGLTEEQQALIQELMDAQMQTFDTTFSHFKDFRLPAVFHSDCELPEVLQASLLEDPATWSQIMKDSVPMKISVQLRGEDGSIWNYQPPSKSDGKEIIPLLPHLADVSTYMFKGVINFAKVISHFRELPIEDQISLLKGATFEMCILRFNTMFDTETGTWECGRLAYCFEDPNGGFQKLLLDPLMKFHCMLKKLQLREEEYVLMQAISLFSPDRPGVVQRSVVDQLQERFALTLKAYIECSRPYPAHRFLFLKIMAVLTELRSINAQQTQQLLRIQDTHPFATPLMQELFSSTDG

Compound	Potency [1]	Potency [2]	Potency [3]	Potency [4]	Potency [5]	Potency [6]	Potency [7]	Potency [8]	Potency [9]	Potency [10]	Potency [11]	Potency [12]	Potency [13]	Potency [14]	outcome [15]	Potency [16]	Potency [17]	Potency [18]	Potency [19]	max activation [18]
CN1C(=O)c2ccccc2C1=O	inactive	1.09 µM (active)	inactive	inactive	inactive	inactive	inactive	inactive	inactive	inactive	–	–	–	–	–	–	–	–	–	–
CCCCCCC(C)(C)C(=O)O	–	inactive	inactive	inactive	inactive	inactive	inactive	inactive	inactive	–	inactive	inactive	inactive	inactive	inactive	inactive	–	–	–	–
O=C1c2ccccc2C(=O)C1c1ccc(Br)cc1	inactive	inactive	inactive	inactive	inactive	inactive	inactive	inactive	inactive	–	–	–	inactive	inactive	inactive	–	inactive	11.2 µM (active)	7.08 µM (active)	–
CN1CCCN=C1COC(=O)C(O)(c1ccccc1)C1CCCCC1 (configuration not stated)	–	inactive	inactive	inactive	inactive	inactive	inactive	inactive	inactive	inactive	inactive	inactive	inactive	inactive	inactive	–	inactive	–	inactive	-0.811%
NNC(=O)CP(=O)(c1ccccc1)c1ccccc1	–	inactive	inactive	inactive	inactive	inactive	inactive	inactive	inactive	inactive	inactive	inactive	inactive	–	inactive	inactive	inactive	–	inactive	–
CS(=O)(=O)c1ccc(-c2cn3ccccc3n2)cc1	inactive	inactive	inactive	inactive	inactive	inactive	inactive	inactive	inactive	2.66 µM (active)	–	–	29.8 µM (active)	–	inactive	inactive	inactive	–	–	–
C=C1C[C@@]23CC[C@H]4[C@@](C)(CCC[C@@]4(C)C(=O)O[C@@H]4O[C@H](CO)[C@@H](O)[C@H](O)[C@H]4O)[C@@H]2CC[C@]1(O[C@@H]1O[C@H](CO)[C@@H](O)[C@H](O[C@@H]2O[C@H](CO)[C@@H](O)[C@H](O)[C@H]2O)[C@H]1O[C@@H]1O[C@H](CO)[C@@H](O)[C@H](O)[C@H]1O)C3	–	inactive	–	inactive	inactive	inactive	inactive	inactive	inactive	inactive	inactive	inactive	inactive	inactive	inactive	inactive	inactive	–	–	–
COc1ncnc(NS(=O)(=O)c2ccc(N)cc2)c1OC	–	inactive	inactive	inactive	inactive	inactive	inactive	inactive	inactive	–	inactive	inactive	inactive	–	inactive	inactive	inactive	–	inactive	-3.86%
